Data taken from ChEMBL document CHEMBL4513216, “Probing the Open Global Health Chemical Diversity Library for Multistage-Active Starting Points for Next-Generation Antimalarials” (ACS Infect Dis, 2020).
The whole screen tested about 68,000 compounds, of which about 2,700 (4%) showed an effect of 50% or more. This is one part of a sample in which strong results are shown more often than they occur.

These compounds were tested on Plasmodium berghei (assay: Screen against P. berghei liver stage (PbLuc), transformed with Luciferase, at 2uM). Settings: tested at 2 uM.
Assay type: functional, HepG2
In the case of `Cc1nc(CNC2CCN(Cc3ccccc3)C2)sc1C` (configuration not stated), the INHIBITION is reported as 36.28%.
`O=C(CC1Cn2ncnc2NC1=O)Nc1cccc(C(F)(F)F)c1` (configuration not stated) gave an INHIBITION of 0%.
Compound `COc1ccc(CNC[C@H]2COCc3nc4cccnc4n32)cn1` has an INHIBITION of -8.63%.
Work on `CN1CCC(N(C)C(=O)CCc2ccc(F)c(F)c2)C1=O` (configuration not stated) yielded an INHIBITION of 20.14%.
`COc1cccc(OCC2CCCN(C(C)=O)C2)c1` (configuration not stated) showed an INHIBITION of 12.91%.
`CCS(=O)(=O)N1CCc2ccc(NC(=O)Nc3ccccc3)cc21` was tested, and the INHIBITION was 20.38%.
With `Cc1cc(C[C@@H]2COC[C@@H]2NC(=O)CCN2Cc3ccccc3C2)on1` the INHIBITION was 14.1%.
With `CC(C)Oc1ncc(C(=O)N2CCC(N(C)C)CC2)cc1Cl` the INHIBITION was 55.36%.
`CC(C)N(C)CC(=O)NCCc1nc(C(F)(F)F)cs1` was tested, and the INHIBITION was -18.28%.
For `CCOc1ccc(Oc2cc(N)ccn2)cc1`, the INHIBITION was 4%.
`COc1ccc(Cc2ncc3c(n2)CN(C(=O)CO)C3)cc1` gave an INHIBITION of 6.39%.
In the case of `Cn1cc(CC(=O)N2CCCC(n3cncn3)C2)cn1` (configuration not stated), the INHIBITION is reported as 38.76%.
`CCC(C)n1cnc(S(=O)(=O)N(C)c2cccnc2N(C)C)c1` (configuration not stated) gave an INHIBITION of 11.9%.
Compound `COCCN1C(=O)c2ccc(C(=O)NCCc3c[nH]cn3)cc2C1=O` has an INHIBITION of 34.59%.
Work on `c1ccc2oc(N3CCCC4(CCOC4)C3)nc2c1` (configuration not stated) yielded an INHIBITION of -14.46%.
With `Cc1cnn(CC2CCCN2CC(=O)N(C)CCC#N)c1` (configuration not stated) the INHIBITION was -31.3%.
With `CC(C)C1CN(Cc2c[nH]cn2)CCCN1CC1CC1` (configuration not stated) the INHIBITION was -28.5%.
In the case of `Cc1ccc(N2CCCC(NCCCS(C)(=O)=O)C2)nn1` (configuration not stated), the INHIBITION is reported as -15.77%.
`CCn1c(Cn2cncn2)nnc1C1CCN(C2CCNCC2)CC1` showed an INHIBITION of 19.49%.
For `COc1ccc(-c2cc3cccn(CC(=O)N4CCOCC4)c-3n2)cc1`, the INHIBITION was -16.87%.
`Cc1nc(C)n(CC2CN(CCOc3cccc(C#N)c3)CCO2)n1` (configuration not stated) showed an INHIBITION of -5.15%.
In the case of `N#Cc1cc(F)ccc1NCc1ccc(Cn2cncn2)cc1`, the INHIBITION is reported as 53.99%.
With `CC(C)n1nc(O)c2c1NC(=O)CSC2c1cnn(C)c1` (configuration not stated) the INHIBITION was 6.9%.
Work on `c1cc(CN2C[C@@H]3OCCN(CCN4CCCC4)[C@@H]3C2)co1` yielded an INHIBITION of 2.87%.
In the case of `CCc1c(C)noc1-c1cnc(NC2CC2)nc1-c1cnc(C)cn1`, the INHIBITION is reported as 26.93%.
For `COc1cc2c(cc1-c1nc3c(cnn3C(C)C3CC3)[nH]1)OCO2` (configuration not stated), the INHIBITION was 67.28%.
`O=C(CCc1ccc2c(c1)OCO2)N1CCCC(n2cccn2)C1` (configuration not stated) gave an INHIBITION of -29.38%.
In the case of `Cc1cc(C)c(CNC(=O)NCc2ccc3c(c2)CCC3)c(=O)[nH]1`, the INHIBITION is reported as -7.02%.
`CC(=O)N1CCCC(c2ccnc(Nc3cnccn3)n2)C1` (configuration not stated) showed an INHIBITION of -39.95%.
`CCc1noc(C)c1C(=O)N1C[C@H](NS(C)(=O)=O)[C@@H](C2CC2)C1` was tested, and the INHIBITION was 5.47%.
In the case of `CCc1cnc(CN(C(C)=O)C2CCN(CCc3cccs3)C2)o1` (configuration not stated), the INHIBITION is reported as -9.66%.
Compound `N[C@@H]1CCN(Cc2ccccc2CS(=O)(=O)c2ccccc2)C[C@H]1O` has an INHIBITION of 83.98%.
In the case of `C[C@@H]1CN(C(=O)c2ccc(Br)cc2F)CC(C(N)=O)O1` (some centres not stated), the INHIBITION is reported as 57.34%.
`Nc1ncccc1CN1C[C@H]2CC[C@@H](C1)N(CC1CC1)C2=O` gave an INHIBITION of 70.26%.
Work on `CCn1ccnc1CN1CCN(c2ncnc3ccsc23)CC1C` (configuration not stated) yielded an INHIBITION of -115.54%.
`CN(C)c1ccnc(N2CCC(NCCOc3ccccc3)CC2)n1` was tested, and the INHIBITION was -55.42%.
Work on `CN(CC(=O)NCc1cc2ccccc2o1)S(C)(=O)=O` yielded an INHIBITION of -3.17%.
Compound `Cc1ccc(CN(Cc2ccccn2)C(=O)C2CCCCCN2C)s1` (configuration not stated) has an INHIBITION of -42.41%.
For `COCC(=O)N1CC[C@]2(O)CCN(Cc3cccnc3OC)C[C@@H]2C1`, the INHIBITION was 56.49%.
Work on `CCc1nc(C)ncc1C(=O)N1CCCC(n2nc(C)nc2C)C1` (configuration not stated) yielded an INHIBITION of 36.92%.
For `COCCN1CCC2(CCN(C(=O)c3ccc(F)cc3)CC2)C1=O`, the INHIBITION was 4.59%.
In the case of `Cc1noc([C@H]2COC[C@H]3CN(C(=O)Cc4ccccc4F)C[C@H]32)n1`, the INHIBITION is reported as 15.89%.
In the case of `CCc1nc(CN2CCCC(Cn3nc(C)nc3C)C2)no1` (configuration not stated), the INHIBITION is reported as 70.27%.
Compound `COCCO[C@H]1CCN(C(=O)c2ccsc2)[C@H]1Cc1cnn(C)c1` has an INHIBITION of -10.92%.
With `Cc1cc(C2CCCN2C(=O)c2ccc(OCC(N)=O)cc2)no1` (configuration not stated) the INHIBITION was 34.18%.
`CC(C)OCc1ccccc1CNC(=O)C(C)(C)C` showed an INHIBITION of -26.08%.
Compound `c1cc(CN2CCC3(CC2)COC(COCC2CC2)C3)co1` (configuration not stated) has an INHIBITION of 15.02%.
`COc1cccc(C2CC(=O)Nc3c2c(=O)n(C)c2ncnn32)c1` (configuration not stated) showed an INHIBITION of 15.49%.
With `CCNC(=O)C(C)NC(=O)Nc1ccccc1SCC` (configuration not stated) the INHIBITION was 60.13%.
For `O=C(c1ccnnc1)N1CCN2C[C@H](OCc3ccccn3)C[C@H]2C1`, the INHIBITION was 26.94%.
For `O=C(c1sccc1C1CC1)N1CCN(c2nccs2)CC1`, the INHIBITION was -15.54%.
`CN(C)c1cccc(C(=O)Nc2cnn(Cc3ccncc3)c2)c1` was tested, and the INHIBITION was -34.79%.
